Read-out in test [1]: Thrombomodulin, THBD (gene 7056)
In words: BSK_CASM3C_Thrombomodulin: BioMAP Diversity Plus: CASM3C Assay for Thrombomodulin Biomarker Activity (AID 2283051).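 Note: thrombomodulin protein level measured by ELISA 24 h after dosing.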 Conditions: primary human coronary artery smooth muscle cells; actives raise or lower the signal.

Read-out in test [2]: Tissue Factor, F3 (gene 2152)
In words: BSK_CASM3C_TissueFactor: BioMAP Diversity Plus: CASM3C Assay for Tissue Factor Biomarker Activity (AID 2283052).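 Note: cell surface tissue factor protein level read by ELISA.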 Conditions: primary human coronary artery smooth muscle cells; actives raise or lower the signal.

Read-out in test [3]: Interferon-gamma inducible Protein 10 (IP10), CXCL10 (gene 3627)
Description: BSK_hDFCGF_IP10: BioMAP Diversity Plus: hDFCGF Assay for Interferon-gamma inducible Protein 10 (IP10) Biomarker Activity (AID 2283053). Conditions: primary human foreskin fibroblasts; actives raise or lower the signal. In a few lines:
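Human foreskin fibroblast primary cells (hDFCGF system) were dosed with chemical and assayed at 24 h; IP-10 measured by ELISA. Activity fitted bidirectionally relative to DMSO negative control as baseline.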

Read-out in test [4]: Urokinase-type plasminogen activator receptor (uPAR), PLAUR (gene 5329)
In words: BSK_CASM3C_uPAR: BioMAP Diversity Plus: CASM3C Assay for Urokinase-type plasminogen activator receptor (uPAR) Biomarker Activity (AID 2283054).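 Note: cell-surface uPAR protein level quantified by ELISA.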 Conditions: primary human coronary artery smooth muscle cells; actives raise or lower the signal.

Read-out in test [5]: Vascular cell adhesion molecule 1 (VCAM1), VCAM1 (gene 7412)
Description: BSK_CASM3C_VCAM1: BioMAP Diversity Plus: CASM3C Assay for Vascular cell adhesion molecule 1 (VCAM1) Biomarker Activity (AID 2283055).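 Note: VCAM-1 protein level quantified by ELISA on the cells.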 Conditions: primary human coronary artery smooth muscle cells; actives raise or lower the signal.

Read-out in test [6]: Collagen III, COL3A1 (gene 1281)
Description: BSK_hDFCGF_CollagenIII: BioMAP Diversity Plus: hDFCGF Assay for Collagen III Biomarker Activity (AID 2283056). Conditions: primary human foreskin fibroblasts; actives raise or lower the signal. The gist of the method: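 hDFCGF primary human dermal fibroblasts; 24 h chemical exposure; collagen III by ELISA; bidirectional curve fit vs DMSO baseline (gain or loss of signal).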

Read-out in test [7]: Interleukin-8 (IL8), CXCL8 (gene 3576)
Description: BSK_hDFCGF_IL8: BioMAP Diversity Plus: hDFCGF Assay for Interleukin-8 (IL8) Biomarker Activity (AID 2283058). Conditions: primary human foreskin fibroblasts; actives raise or lower the signal. The gist of the method:
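ELISA read-out of IL-8 from primary human foreskin fibroblast cultures taken 24 h after dosing; values are bidirectional fits relative to DMSO vehicle.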

A short description of test [8]: BSK_hDFCGF_Proliferation: Cell Proliferation Assessment in the BioMAP Diversity Plus: hDFCGF Assay (AID 2283059).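 Note: curves fitted for both rise and fall of signal versus DMSO baseline.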 Conditions: primary human foreskin fibroblasts. In a few lines:
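Sub-confluent human foreskin fibroblast cultures receive test chemical […]. Relative cell number is quantified by sulforhodamine B staining (0.1%, after 10% TCA fixation) at 560 nm, with bidirectional fitting referenced to DMSO.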

Read-out in test [9]: Macrophage colony-stimulating factor (MCSF), CSF1 (gene 1435)
In words: BSK_hDFCGF_MCSF: BioMAP Diversity Plus: hDFCGF Assay for Macrophage colony-stimulating factor (MCSF) Biomarker Activity (AID 2283060). Conditions: primary human foreskin fibroblasts; actives raise or lower the signal. In a few lines: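 ELISA read-out of M-CSF in human dermal foreskin fibroblast cultures, 24 h after chemical dosing; gain or loss of signal fitted bidirectionally relative to DMSO baseline.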

The nature of test [10]: BSK_hDFCGF_SRB: Viability Assessment in the BioMAP Diversity Plus: hDFCGF Assay (AID 2283061).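 Note: cells exposed to compound for 24 h before the read.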 Conditions: primary human foreskin fibroblasts. In a few lines:
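Primary human foreskin fibroblasts; 24 h post-dose; fixed 10% TCA, stained 0.1% SRB, A560 read; total protein as overt cytotoxicity measure; curves fit bidirectionally vs DMSO control.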

Read-out in test [11]: TIMP metallopeptidase inhibitor 1 (TIMP1), TIMP1 (gene 7076)
Description: BSK_hDFCGF_TIMP1: BioMAP Diversity Plus: hDFCGF Assay for TIMP metallopeptidase inhibitor 1 (TIMP1) Biomarker Activity (AID 2283062). Conditions: primary human foreskin fibroblasts; actives raise or lower the signal. The gist of the method: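 ELISA readout of TIMP-1 from human dermal foreskin fibroblast cultures 24 h post-dosing. Curves were fitted in both directions against DMSO baseline, with SRB total-protein staining in parallel cultures as a cytotoxicity check.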

Read-out in test [12]: Monokine induced gamma interferon (MIG), CXCL9 (gene 4283)
In words: BSK_hDFCGF_MIG: BioMAP Diversity Plus: hDFCGF Assay for Monokine induced gamma interferon (MIG) Biomarker Activity (AID 2283063). Conditions: primary human foreskin fibroblasts; actives raise or lower the signal. In a few lines: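 Fibroblasts (human foreskin, primary) dosed, 24 h, MIG by ELISA; fit bidirectional vs DMSO.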

Read-out in test [13]: Matrix Metallopeptidase 1 (MMP1), MMP1 (gene 4312)
Description: BSK_hDFCGF_MMP1: BioMAP Diversity Plus: hDFCGF Assay for Matrix Metallopeptidase 1 (MMP1) Biomarker Activity (AID 2283064). Conditions: primary human foreskin fibroblasts; actives raise or lower the signal. In a few lines:
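Primary human foreskin fibroblasts exposed to chemicals for 24 h; MMP1 measured by ELISA. Cytotoxicity tracked by SRB staining in parallel cultures; bidirectional fit relative to DMSO.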

Read-out in test [14]: Vascular cell adhesion molecule 1 (VCAM1), VCAM1 (gene 7412)
In words: BSK_hDFCGF_VCAM1: BioMAP Diversity Plus: hDFCGF Assay for Vascular cell adhesion molecule 1 (VCAM1) Biomarker Activity (AID 2283065). Conditions: primary human foreskin fibroblasts; actives raise or lower the signal. The gist of the method:
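ELISA read-out of VCAM-1 on human skin fibroblasts, 24 h post-dose; gain or loss of signal fitted bidirectionally against DMSO baseline.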

Read-out in test [15]: Plasminogen activator inhibitor-1 (PAI1), SERPINE1 (gene 5054)
In words: BSK_hDFCGF_PAI1: BioMAP Diversity Plus: hDFCGF Assay for Plasminogen activator inhibitor-1 (PAI1) Biomarker Activity (AID 2283066). Conditions: primary human foreskin fibroblasts; actives raise or lower the signal. In a few lines: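 Human foreskin fibroblasts in the hDFCGF system were dosed with compound for 24 h; PAI-1 was quantified by ELISA. Bidirectional curve fitting used DMSO as negative control and baseline.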

Read-out in test [16]: Intercellular Adhesion Molecule 1 (ICAM1), ICAM1 (gene 3383)
In words: BSK_KF3CT_ICAM1: BioMAP Diversity Plus: KF3CT Assay for Intercellular Adhesion Molecule 1 (ICAM1) Biomarker Activity (AID 2283067). Conditions: primary human keratinocytes with fibroblasts; actives raise or lower the signal. The gist of the method: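 ELISA readout of ICAM-1; KF3CT human skin co-culture (keratinocytes + foreskin fibroblasts), 24 h post-dose; gain/loss fit vs DMSO baseline.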

Read-out in test [17]: Interferon-gamma inducible Protein 10 (IP10), CXCL10 (gene 3627)
Description: BSK_KF3CT_IP10: BioMAP Diversity Plus: KF3CT Assay for Interferon-gamma inducible Protein 10 (IP10) Biomarker Activity (AID 2283068). Conditions: primary human keratinocytes with fibroblasts; actives raise or lower the signal. The gist of the method: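 ELISA read-out of IP-10 after 24 h chemical dosing of human skin primary co-culture (keratinocytes, foreskin fibroblasts). Gain or loss of signal relative to DMSO, bidirectional curve fit.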

Test [18] can be described thus: BSK_KF3CT_SRB: Viability Assessment in the BioMAP Diversity Plus: KF3CT Assay (AID 2283069).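 Note: total protein by sulforhodamine B staining as a cytotoxicity measure; read 24 h after compound addition.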 Conditions: primary human keratinocytes with fibroblasts. In a few lines: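 Human keratinocyte and foreskin fibroblast co-culture exposed to chemical for 24 h. Total protein measured in parallel cultures by 0.1% sulforhodamine B staining after 10% TCA fixation, read at 560 nm; bidirectional fit relative to DMSO.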

Read-out in test [19]: Interleukin-1 alpha (IL1a), IL1A (gene 3552)
In words: BSK_KF3CT_IL1a: BioMAP Diversity Plus: KF3CT Assay for Interleukin-1 alpha (IL1a) Biomarker Activity (AID 2283070). Conditions: primary human keratinocytes with fibroblasts; actives raise or lower the signal. The gist of the method:
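Primary human keratinocyte plus foreskin fibroblast co-culture, dosed and measured at 24 h in 96-well plates. IL-1a level quantified by ELISA; bidirectional fit relative to DMSO.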

Activity calls are given as the source filed them. Rule for the calls: active = hit-call score of the fitted dose curve at least 0.9, where 1 is the maximum; inactive = score below 0.9.

The term AC50 denotes the concentration giving half of the maximal activity seen. Turning to `CCCCC(CC)C(=O)OCCOCCOCCOCCOC(=O)C(CC)CCCC` (centres undefined), the result in test [1], in [2], in [3], in test [4], in test [5] and in [6] was inactive. Moreover, the outcome in [7], in test [8], in test [10], in test [11], in test [12] and in test [13] was inactive. The result in [14], in test [15], in test [16], in test [17], in [18] and in test [19] was inactive. Further, the concentration at half-maximal activity (AC50) in test [9] was 20000 nM (active).

Regarding `COC1=CC(=O)C[C@@H](C)[C@]12Oc1c(Cl)c(OC)cc(OC)c1C2=O`, the outcome in [1], in [3], in test [4], in test [5], in test [6] and in [7] was inactive. Also, the result in [8], in [9], in test [10], in test [11], in test [12] and in test [13] was inactive. The result in [14], in test [16], in test [17] and in [18] was inactive. Besides, the AC50 in test [2] is 2120 nM (active); in test [15], 497 nM (active); in test [19], 1980 nM (active).

`OCC(CO)(CBr)CBr`: the outcome in [1], in test [2], in test [3], in [4], in test [5] and in test [6] was inactive. Besides, the result in [7], in test [8], in test [9], in test [10], in test [11] and in test [12] was inactive. Further, the outcome in [13], in test [14], in test [15], in test [16], in test [17] and in test [18] was inactive. The result in test [19] was inactive.

With `CCC(C)c1ccccc1O` (centres undefined), the outcome in [1], in test [2], in [3], in [4], in test [5] and in test [6] was inactive. Moreover, the result in [7], in test [8], in test [9], in [10], in [11] and in test [12] was inactive. Moreover, the outcome in [13], in test [14], in test [15], in test [16], in test [17] and in [18] was inactive. Besides, the outcome in test [19] was inactive.

For the compound `CCOC(=O)CN[C@@H](C(=O)N1CC[C@H]1C(=O)NCc1ccc(/C(N)=N/O)cc1)C1CCCCC1`, the result in [1], in test [2], in test [3], in [4], in [5] and in [6] was inactive. The outcome in test [7], in [8], in test [9], in test [10], in [11] and in test [12] was inactive. The outcome in [13], in test [14], in test [15], in test [16], in test [17] and in test [18] was inactive. Moreover, in test [19], the result was inactive.

On to `Clc1ccc(Nc2nnc(Cc3ccncc3)c3ccccc23)cc1`, for which the outcome in test [1], in test [3], in test [4], in test [5], in [6] and in test [7] was inactive. Besides, the result in test [8], in test [9], in test [10], in test [11], in test [12] and in test [13] was inactive. Besides, the outcome in test [14], in test [15], in [16], in test [17], in [18] and in [19] was inactive. The AC50 in [2] was 8400 nM (active).

Values taken from PubChem BioAssay (EPA / NIEHS).
